# Reference: PubChem BioAssay (NCI)
# About 83,000 compounds went through this panel and 20% of them were active in at least one assay; those are over-represented in the sample as a whole.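 Activity criterion: percent growth below 10, measured after cells in 96-well plates were exposed to a single compound concentration for 48 hours.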 Unmarked numbers belong to inactive results. Active and inactive are the calls of the source.
# Tests used:
# Assay in all cases: NCI-60 one-dose screen, 48 h (100 = growth as untreated, 0 = no growth, -100 = all killed)
# Settings in all cases: 10 µM
# NCI-H23 lung = tested on: NCI-H23 lung
# NCI-H226 lung = tested on: NCI-H226 lung
# HOP-92 NSCLC = tested on: HOP-92 NSCLC
# NCI-H522 lung = tested on: NCI-H522 lung
# A549/ATCC NSCLC = tested on: A549/ATCC NSCLC
# 786-0 renal = tested on: 786-0 renal
# COLO 205 colon = tested on: COLO 205 colon
# DU-145 prostate = tested on: DU-145 prostate
# K-562 leukemia = tested on: K-562 leukemia
# MDA-MB-231 breast = tested on: MDA-MB-231 breast
# RXF 393 renal = tested on: RXF 393 renal
# SF-268 CNS = tested on: SF-268 CNS
# SF-295 CNS = tested on: SF-295 CNS
# SF-539 CNS = tested on: SF-539 CNS
# UACC-257 melanoma = tested on: UACC-257 melanoma
# M14 melanoma = tested on: M14 melanoma
# MALME-3M melanoma = tested on: MALME-3M melanoma
# NCI-H460 lung = tested on: NCI-H460 lung
SMILES,growth (NCI-H23 lung),growth (NCI-H226 lung) [%],growth (HOP-92 NSCLC) [%],growth (NCI-H522 lung),growth (A549/ATCC NSCLC) [%],growth (786-0 renal),growth (COLO 205 colon),growth (DU-145 prostate),growth (K-562 leukemia),growth (MDA-MB-231 breast),growth (RXF 393 renal),growth (SF-268 CNS) [%],growth (SF-295 CNS),growth (SF-539 CNS),growth (UACC-257 melanoma) [%],growth (M14 melanoma),growth (MALME-3M melanoma) [%],growth (NCI-H460 lung)
Cc1ccc(C)c(COc2cc(NC(=O)c3ccc4c(c3)OCO4)ccc2N(C)S(C)(=O)=O)c1,9.96% (active),37,23.1,-15.9% (active),21.9,6.5% (active),-68.3% (active),-40.5% (active),13.3%,-10.8% (active),-1.01% (active),20.8,-4.18% (active),-7.46% (active),66.6,-34.2% (active),,
CCOC(=O)c1sc2ncnc(Nc3ccc4c(cnn4C(=O)Nc4ccccc4)c3)c2c1C,60.6%,109,,64.5%,56.7,-2.26% (active),70.1%,64.6%,91.6%,37.2%,55.4%,66.2,98.3%,19.2%,,63.7%,32.7,
Cc1cc(SC#N)cc(C(C)(C)C)c1O,93.1%,102,81.7,68.1%,,101%,101%,110%,91.3%,113%,118%,103,102%,95.6%,94.1,90.3%,85.8,
COc1ccc(N(C)c2ncnc3occ(C)c23)cc1,6.05% (active),27.5,,-37.7% (active),15,17.8%,-62.4% (active),-40.2% (active),1.42% (active),-3.09% (active),14.4%,18,-8.16% (active),-20.4% (active),66.8,0.316% (active),,2.75% (active)
O=[N+]([O-])c1ccc(/C(=C/c2ccccc2)[n+]2ccccc2)cc1,113%,105,,,99.7,104%,114%,127%,91.9%,111%,105%,128,102%,107%,101,114%,125,
Clc1nc2ccccc2cc1Cn1nnc(Cc2ccccc2)n1,45.6%,58.2,,42.1%,53.9,72.9%,,75.2%,55.2%,53.1%,83.9%,65.7,47.6%,81.2%,,73.6%,65.6,74.3%
Cc1nc2n(c(=O)c1CCN1CCC(c3noc4cc(F)ccc34)CC1)CCC[C@@H]2O,92.1%,99.6,97.9,,99.3,107%,96.7%,105%,,90.5%,108%,102,87%,98.5%,96.2,104%,89.6,
O=C1c2c(c(=O)[nH]c3ccccc23)CCN1Cc1ccccc1,102%,97.1,,90.6%,103,99.8%,,122%,,98.4%,111%,110,104%,90.4%,104,102%,,108%
CN1CCc2c(sc3nc4n(-c5ccc(Cl)cc5)c(=O)[nH]n4c(=O)c23)C1,97.4%,94.7,,77.9%,74.7,84.8%,108%,103%,107%,120%,118%,106,104%,99.8%,,99.3%,98.5,
Cc1ccccc1N1C(=O)c2cc(S(N)(=O)=O)c(Cl)cc2NC1C (stereo not drawn),101%,112,,,100,99.6%,118%,111%,,119%,128%,106,103%,111%,102,111%,103,111%
O=c1[nH]c(=O)n(C2C[C@H](O)[C@@H](CO)O2)cc1C(F)(F)F (stereo partly drawn),98.1%,107,,,102,101%,113%,123%,,107%,116%,114,92.5%,112%,107,108%,107,113%
Fc1ccc2[nH]cc(-c3nc(-c4ccsc4)cs3)c2c1,83.6%,78.5,,79.2%,,109%,101%,108%,106%,79.5%,100%,99.8,89.8%,94%,,93.7%,93,121%
C[C@H]1[C@H](OC(=O)CCC(=O)O)O[C@@H]2O[C@]3(C)CC[C@H]4[C@H](C)CC[C@@H]1[C@@]24OO3,19.9%,59.5,,,42,33.5%,-5.69% (active),82.7%,,65.1%,55.9%,55.6,11.6%,31.9%,50.8,39.7%,74.8,25.5%
CCN(CC)c1ccc(/C=C2\SC(=O)C(Nc3nnc(-c4cccnc4SCc4ccccc4)o3)C2=O)cc1 (stereo not drawn),21.7%,20.1,,-17.6% (active),12.2,,,28.9%,14.5%,39.4%,-13.2% (active),57.3,12.2%,13.8%,56.9,-11.6% (active),57.9,3.5% (active)
CN1C(C(=O)Nc2ccccn2)=C(O)c2sc(Cl)cc2S1(=O)=O,99.6%,106,,,99.9,104%,105%,106%,,105%,111%,100,94.8%,117%,100,108%,102,99.9%
O=C1NC(=O)c2c(CCCSc3nc4ccccc4c(=O)n3CCc3ccccc3)cccc21,76.7%,82.9,,89.3%,89.4,78.6%,118%,111%,89.7%,65.8%,92.8%,91.2,44.9%,65.7%,105,98.1%,,83.8%
CN1CCN(c2cc3c(cc2F)c(=O)c(C(=O)O)cn3-c2ccc(F)cc2)CC1,95.8%,100,118,,102,97.6%,107%,118%,,109%,116%,93.2,99.8%,99.7%,105,93%,96.3,
Nc1cc(-c2ccncc2)c[nH]c1=O,102%,103,,,106,103%,113%,110%,,115%,125%,103,,104%,111,107%,123,110%
COc1cc2c3c(n([C@H]4CCOC4)c(=O)c2cc1OC)-c1cc2c(cc1C3=O)OCO2,17.4%,20.8,,15.8%,32.5,10.6%,35.8%,19.8%,59.6%,91.8%,41.7%,31.7,-5.69% (active),1% (active),,23%,78,3.66% (active)
